Shown are actives, neighbours in structure and some others; about 10% of the full set was active somewhere.
hNpr1 antagonist = antagonists of human natriuretic peptide receptor Npr1; HEK293 hNpr1 GloSensor cGMP, ANP-stimulated luminescence; P16066; hit rate 1.6% among 76,000; Potency, µM (titrated, usually from 46.3 µM), actives largely listed as inhibitors; calls by dose curve; note: nearly all actives have a fitted effect of over 60% in size
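HEK293 cells stably expressing human Npr1 and cGMP GloSensor pGS-40F, loaded 2 h with 2% GloSensor reagent, given compound 30 min at room temperature. Luminescence read before and 20 min after 0.1 nM hNppA.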
NIH3T3 tox = NIH 3T3 cell cytotoxicity | NIH 3T3 viability, CellTiter-Glo ATP luminescence, 48-72 h | Potency, µM (titrated, usually from 96.7 µM), usual class: inhibitors | hit rate 4.3% among 94,000; note: nearly all actives have a fitted effect of over 55% in size
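Cells were seeded at 400 per well, treated with pin-transferred compound, and kept 48 or 72 hr at 37 °C before CellTiter-Glo addition and luminescence imaging of cellular ATP.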
GPT2 inhibitor = inhibitors of human GPT2 alanine aminotransferase | Potency, µM (top dose mostly 57.7 µM), most hits filed as inhibitors | AID 1671188 | hit rate 0.25% among 100,000 | Q8TD30 | Recombinant GPT2, coupled pyruvate oxidase/HRP Amplex Red fluorescence; note: nearly all actives have a fitted effect of over 60% in size
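Fluorescence of coupled pyruvate oxidase/HRP/Amplex Red system (50uM Amplex, 30 min, dark) reports pyruvate formed by GPT2. Enzyme reaction: 10ng/uL GPT2, 2mM L-alanine, 250uM a-KG, 30 min room temperature, pH 7.5; 50uM AOA control.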
HEK cytotox = HEK 293 cell cytotoxicity; HEK 293 viability, ATP luminescence (CellTiter-Glo), 48-72 h; Potency, µM (doses to about 115 µM), actives largely listed as inhibitors; hit rate 6.6% among 94,000; AID 1345083; note: nearly all actives have a fitted effect of over 60% in size
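HEK 293 seeded at 250 cells/well receive compound via pintool. After 48 or 72 hr at 37 degree Celsius, 5% CO2 and 95% humidity, CellTiter-Glo is dispensed and luminescence read following 10 min at room temperature.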
FLuc inh = inhibitors of firefly (Photinus pyralis) luciferase; P08659; purified P. pyralis luciferase, luminescence, biochemical; Potency, µM (top dose mostly 115 µM), actives largely listed as inhibitors; hit rate 2.5% among 76,000; note: nearly all actives have a fitted effect of over 65% in size
Target sequence (P08659 whole entry, looked up): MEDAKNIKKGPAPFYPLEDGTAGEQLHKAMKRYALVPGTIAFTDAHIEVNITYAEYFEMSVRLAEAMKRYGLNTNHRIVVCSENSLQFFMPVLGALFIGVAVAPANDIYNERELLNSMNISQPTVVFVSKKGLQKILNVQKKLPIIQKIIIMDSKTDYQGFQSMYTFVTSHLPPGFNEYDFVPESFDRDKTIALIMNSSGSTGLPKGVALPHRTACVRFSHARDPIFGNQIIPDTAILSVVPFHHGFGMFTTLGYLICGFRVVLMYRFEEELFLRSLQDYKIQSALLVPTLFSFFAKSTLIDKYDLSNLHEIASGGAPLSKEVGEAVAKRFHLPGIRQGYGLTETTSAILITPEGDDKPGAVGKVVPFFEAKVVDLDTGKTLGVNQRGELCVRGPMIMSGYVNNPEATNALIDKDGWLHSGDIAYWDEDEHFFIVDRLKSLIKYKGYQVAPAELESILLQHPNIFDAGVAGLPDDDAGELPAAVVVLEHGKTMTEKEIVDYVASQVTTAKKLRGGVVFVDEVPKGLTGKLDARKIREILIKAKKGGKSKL
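Purified 10nM P. pyralis luciferase with 10uM D-luciferin and 10uM ATP in 50mM Tris acetate pH 7.5, 10mM Mg acetate, 0.01% Tween-20, 0.05% BSA. qHTS titration; luminescence read by CCD imager.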
A number is an active result; – = inactive; ? = inconclusive; · = no result shown; ! = not active in a repeat; [ ] = another dose, or the depositor's remark. Unless noted, calls come from the whole dose curve; as a rule, active = well fitted curve in the direction sought with a large enough effect; inconclusive = small, poorly fitted or top-dose-only effect, or another doubt; inactive = no such curve, though single readings can be large; an effect the other way counts as inactive or inconclusive.

SMILES	hNpr1 antagonist	NIH3T3 tox	GPT2 inhibitor	HEK cytotox	FLuc inh
O=C(c1n[nH]c2ccccc12)N1CCc2nn(Cc3ccccc3)c(=O)n2CC1	–	?	–	?	–
O=C(NCc1cccs1)C1CCCN(c2nccc(Nc3ccccc3F)n2)C1 (configuration not stated)	·	?	–	?	·
Cc1ccc(NC(=O)NCCc2ncc(C)n2C2CCC2)cc1C	–	–	–	79µM	–
Cn1cc(CN2CCc3nc(C(=O)NCC4CC4)oc3CC2)cn1	–	–	–	?	–
COc1ccc(NC(=O)c2cc(-c3ccc[nH]3)n[nH]2)cc1F	–	–	–	–	16µM
O=C(Nc1ncc(-c2cccc(F)c2)c2c1OCC2)c1c[nH]c2ccccc12	–	40µM	–	50µM	?
CCn1nccc1C(=O)N1CCC2(CC1)CN(C(C)=O)CC2COC (configuration not stated)	–	–	–	–	–
Cc1noc(C)c1-c1cc2c(cc(C)n2C)c(-c2cnn(C)c2)n1	–	40µM	–	?	–
COCCCNC(=O)C1CCCN1Cc1ccc(-c2cncnc2)cc1 (configuration not stated)	·	–	–	–	·
CS(=O)(=O)N[C@H]1C[C@H]2C(=O)Nc3ccc(-c4ccc(F)cc4F)cc3C(=O)N2C1	–	?	–	?	–
Cc1cccc2c1nc1n2[C@@H](CNS(=O)(=O)c2ccc(F)cc2)COC1	?	?	–	?	–
COc1ccc(OCc2nc3c(n2Cc2ccccc2)C(=O)N(CC2CC2)CCN3)cc1OC	–	?	–	?	–
NC(=O)CNC(=O)C1=C[C@@H](NC(=O)NC2CCCCC2)[C@@H](O)[C@H](O)C1	–	–	?	–	–
COC[C@@H]1[C@H](NC(=O)c2cc(S(N)(=O)=O)ccc2OC)[C@@H]2CCO[C@H]12	–	–	–	–	–
CCOC(=O)c1ccc(NC(=O)Cn2c(N3CCN(c4ccccc4)CC3)nc(C)cc2=O)cc1	–	31.6µM	–	39.8µM	–
O=C(Cc1ccc(F)cc1)Nc1cccc(-c2nnc3n2CCCC3)c1	–	–	–	?	–
Cc1cc(F)ccc1NC(=O)c1cc(-c2ccc[nH]2)n[nH]1	–	–	–	?	40µM
O=C(CC1CCCC1)N1CCN(Cc2ccc(=O)n(CC3CC3)c2)CC1	–	?	–	?	–
CN(C)c1nc(NCCN2CCOC2=O)ncc1F	–	–	–	–	–
O=C(c1ccco1)N1CC(Oc2ccc(-c3nc(-c4ccccc4)no3)cc2)C1	?	28.2µM	–	20µM	?
Cc1ccccc1-c1[nH]nc2ncc(-c3ccccc3O)nc12	–	?	–	63µM	–
CCOc1ccc(C(=O)NC2CCN(c3cc(-c4ccc(F)cc4)[nH]n3)CC2)cc1OCC	–	?	–	40µM	–
CN(C)Cc1cccc(-c2cc3c(ccn3Cc3cccnc3)c(C3=CCOCC3)n2)c1	–	?	–	35.5µM	–
COc1ccc(-c2c(C(=O)Nc3cccc(Cl)c3)nc3sccn23)cc1	·	?	–	63µM	·
COCCN[C@@H]1C[C@@H]2c3[nH]c4ccccc4c3C[C@@H](C(=O)OC)N2[C@H](c2ccccc2)C1	?	32µM	–	28µM	?
SMILES	hNpr1 antagonist	NIH3T3 tox	GPT2 inhibitor	HEK cytotox	FLuc inh
COCCNC(=O)c1ccc(-c2ccc(N3CCCCC3)nc2)cc1	–	–	–	?	?
O=c1n(-c2ccc(C(F)(F)F)cc2)nc2n1CCN(Cc1ccc(C(F)(F)F)cc1)C2	?	?	?	35.5µM!	–
COc1cc(NC(=O)c2ccc3c(c2)N(C)C2CCCCCN2C3=O)cc(OC)c1OC (configuration not stated)	–	35.5µM	–	39.8µM	–
Cc1cccc(-c2cccc(CN3CCC(NC(=O)c4ccncc4)CC3)c2)c1	·	32µM	–	32µM	·
c1cc(-c2noc(C3CC3)n2)ccc1OC1CNC1	–	–	–	–	?
COc1ccc(-c2cccc(C(=O)N3CCOCC3)c2)nn1	·	–	·	–	·
COc1cccc(-c2cc3c(=O)n(CCNC(=O)c4ccccc4F)ccn3n2)c1	–	–	–	?	?
O=C(Cc1c[nH]c2ncc(-c3ccc4c(c3)OCO4)cc12)N1CCOCC1	?	25.1µM	–	?	?
COc1cccc(-c2ccc(C(=O)N3CCC(N[S+](=O)([O-])c4ccc(C)cc4)CC3)cc2)c1	·	?	–	11µM	·
COc1ccc(-c2cc3c(=O)n(CCNC(=O)c4sccc4C)ccn3n2)cc1	–	–	–	?	4.5µM
O=C(NCC1CCCCCC1)C1CCN(Cc2ccccc2-c2cccnc2)CC1	·	?	–	?	·
O=C(NCc1ccccc1Cl)c1nc2sccn2c1-c1cccc(C(F)(F)F)c1	·	?	–	25µM	·
COC[C@@H]1CN(C(=O)c2cc3ccccc3[nH]2)C[C@H]1c1ccncc1	–	–	–	–	?
O=C(NCC(F)F)c1cc(-c2cccc(C(F)(F)F)c2)c2cccn2n1	·	?	–	35µM	·
O=C(c1ccccc1)N1CCn2c(nnc2-c2ccc(Cl)cc2)C1	·	?	–	–	·
O=C1[C@@H]2C[C@@H](CN2C(=O)C2CC2)Oc2ccccc2N1Cc1cccnc1	–	–	–	–	–
COc1cc(F)ccc1-c1nc(N2CCOCC2)cc2c1CN(c1ccccc1)C2=O	–	–	–	?	71µM
CN1CC2(CCN(Cc3ccc(-c4ccc(Cl)cc4)o3)C2)OC1=O (configuration not stated)	–	?	–	?	–
COc1ccccc1-c1cn2c(n1)CO[C@@H](CNC(=O)NC(C)C)C2	–	–	–	–	–
Cc1nn(-c2ccccc2)c2c1C(C1CC1)N(C1CN(C(=O)c3ccccc3Cl)C1)C2=O (configuration not stated)	·	13µM	·	?	·
CC(C)CNC(=O)c1cc(-c2ccc(F)cc2)c2nncn2n1	·	45µM	–	?	·
COc1ccccc1-c1ccc(C(=O)N2CCC(C(=O)N3CCC(Cc4ccccc4)CC3)CC2)cc1	·	22µM	–	?	·
CC(C)NC(=O)c1nc2cccnc2n(CCc2ccccc2)c1=O	·	?	–	20µM	·
O=C(NCCOc1ccccc1)c1cnc2n1CCN(Cc1ccc3[nH]ccc3c1)CC2	–	?	–	?	–
COc1ccc(CNc2cc3c(cn2)CN(Cc2ccccc2)CCN3)cc1OC	–	40µM	–	63µM	–
